Measurements: the supplement of paper PMC9262897, “Low-cost anti-mycobacterial drug discovery using engineered E. coli” (Nature Communications, 2022)
Counter-ions that a name gives are not always drawn. ± gives the standard deviation of the averaged measurements.

Key:
Test in all cases: growth (OD600 after 10 h); higher = more growth (less inhibition)
[1] = test system: E. coli TESEC Alr+ wild-type control; settings: compound 0.1 mM; raw OD600 reference: median of DMSO wells 0.241, cell-free background 0.041
Experimental: (§1)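 TESEC Mtb Alr E. coli, or the Alr+ wild-type control, in 384-well plates with Prestwick library compounds at 0.1 mM and 1% DMSO, across arabinose induction levels of 1E3 to 1E7 nM. Growth is read as OD600 after 10 h at 37 °C in triplicate biological replicates.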

E. coli TESEC Mtb Alr [2] = settings: compound 0.1 mM
Experimental: as §1

E. coli TESEC Mtb Asd = settings: compound 0.1 mM
Experimental: (§2)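 TESEC E. coli strains in which the native enzyme is deleted and replaced by arabinose-inducible Mtb Asd, DapB, CysH or TrpD, each grown in its selective medium. Strains were screened against the Prestwick library at 0.1 mM and 1% DMSO in 384-well format at low and high arabinose induction. Growth is read as OD600 after 10 h in triplicate.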

E. coli TESEC Mtb DapB = settings: compound 0.1 mM
Experimental: as §2

[3] = test system: E. coli TESEC Alr+ wild-type control; settings: compound 0.1 mM; raw OD600 reference: median of DMSO wells 0.49, cell-free background 0.052
Experimental: (§3)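 TESEC Mtb Alr E. coli (ΔaraC ΔtolC ΔentC Δalr ΔdadX, arabinose-inducible Mtb Alr) or the Alr+ wild-type control strain, grown in defined M9-fructose medium without D-alanine in 96-well plates with Prestwick library compounds at 0.1 mM and 1% DMSO. Low Alr induction is 0.1 µM arabinose and high induction is 10 mM arabinose.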

E. coli TESEC Mtb Alr [4] = settings: compound 0.1 mM; remark: listed apart in the source
Experimental: as §3

[5] = arabinose 1000 nM, raw OD600 reference: median of DMSO wells 0.294, cell-free background 0.041
[6] = arabinose 10000 nM, raw OD600 reference: median of DMSO wells 0.264, cell-free background 0.041
[7] = arabinose 100000 nM, raw OD600 reference: median of DMSO wells 0.201, cell-free background 0.041
[8] = arabinose 1000000 nM, raw OD600 reference: median of DMSO wells 0.193, cell-free background 0.041
[9] = arabinose 10000000 nM, raw OD600 reference: median of DMSO wells 0.146, cell-free background 0.041
[10] = arabinose induction (level): High, raw OD600 reference: median of DMSO wells 0.331, cell-free background 0.041
[11] = arabinose induction (level): Low, raw OD600 reference: median of DMSO wells 0.417, cell-free background 0.041
[12] = arabinose induction (level): High, raw OD600 reference: median of DMSO wells […], cell-free background 0.041
[13] = arabinose induction (level): Low, raw OD600 reference: median of DMSO wells 0.227, cell-free background 0.041
[14] = arabinose 100 nM, raw OD600 reference: median of DMSO wells 0.413, cell-free background 0.052
[15] = arabinose 10000000 nM, raw OD600 reference: median of DMSO wells […], cell-free background 0.052

Structure (SMILES) | growth [1] | growth (E. coli TESEC Mtb Alr [2]; [5]) | growth (E. coli TESEC Mtb Alr [2]; [6]) | growth (E. coli TESEC Mtb Alr [2]; [7]) | growth (E. coli TESEC Mtb Alr [2]; [8]) | growth (E. coli TESEC Mtb Alr [2]; [9]) | growth (E. coli TESEC Mtb Asd; [10]) | growth (E. coli TESEC Mtb Asd; [11]) | growth (E. coli TESEC Mtb DapB; [12]) | growth (E. coli TESEC Mtb DapB; [13]) | growth [3] | growth (E. coli TESEC Mtb Alr [4]; [14]) | growth (E. coli TESEC Mtb Alr [4]; [15])
COc1ccc([C@@H]2Sc3ccccc3N(CCN(C)C)C(=O)[C@@H]2OC(C)=O)cc1 [Diltiazem hydrochloride] | 0.184 ± 0.0078 | 0.239 ± 0.01 | 0.274 ± 0.014 | 0.175 ± 0.0049 | 0.139 ± 0.0028 | 0.139 ± 0.0037 | 0.248 ± 0.063 | 0.434 ± 0.098 | 0.184 ± 0.035 | 0.211 ± 0.056 | 0.476 ± 0.011 | 0.413 ± 0.0022 | 0.3 ± 0.013
C/C=C(/C(=C/C)c1ccc(O)cc1)c1ccc(O)cc1 [Dienestrol] | 0.0526 ± 0.0075 | 0.0496 ± 0.0047 | 0.0394 ± 0.0002 | 0.0419 ± 0.0015 | 0.0393 ± 0.0001 | 0.0759 ± 0.031 | 0.0492 ± 0.0033 | 0.0498 ± 0.0031 | 0.122 ± 0.035 | 0.0554 ± 0.0074 | 0.139 ± 0.14 | 0.0576 ± 0.014 | 0.05137 ± 0.00032
CC(CCc1ccc(O)cc1)NCCc1ccc(O)c(O)c1 (stereo not drawn) [Dobutamine hydrochloride] | 0.116 ± 0.0039 | 0.227 ± 0.021 | 0.174 ± 0.0051 | 0.198 ± 0.0044 | 0.116 ± 0.0039 | 0.115 ± 0.0067 | 0.176 ± 0.006 | 0.165 ± 0.029 | 0.19 ± 0.02 | 0.167 ± 0.02 | 0.539 ± 0.008 | 0.409 ± 0.0099 | 0.343 ± 0.018
C[C@]12C[C@H](O)[C@H]3[C@@H](CCC4=CC(=O)CC[C@@]43C)[C@@H]1CC[C@@H]2C(=O)CO [Corticosterone] | 0.143 ± 0.0016 | 0.195 ± 0.006 | 0.252 ± 0.011 | 0.143 ± 0.015 | 0.16 ± 0.0065 | 0.134 ± 0.0044 | 0.235 ± 0.059 | 0.268 ± 0.055 | 0.179 ± 0.017 | 0.206 ± 0.032 | 0.418 ± 0.033 | 0.402 ± 0.017 | 0.246 ± 0.0064
Cc1cccc(Nc2ccccc2C(=O)O)c1C [Mefenamic acid] | 0.134 ± 0.0041 | 0.135 ± 0.0024 | 0.04523 ± 0.00015 | 0.141 ± 0.002 | 0.103 ± 0.0072 | 0.132 ± 0.0029 | 0.232 ± 0.03 | 0.26 ± 0.047 | 0.203 ± 0.027 | 0.208 ± 0.028 | 0.158 ± 0.011 | 0.169 ± 0.094 | 0.149 ± 0.011
CC1(C)O[C@@H]2C[C@H]3[C@@H]4CCC5=CC(=O)CC[C@]5(C)[C@@]4(F)[C@@H](O)C[C@]3(C)[C@]2(C(=O)CCl)O1 [Halcinonide] | 0.215 ± 0.022 | 0.283 ± 0.011 | 0.2593 ± 0.0019 | 0.181 ± 0.027 | 0.123 ± 0.0028 | 0.152 ± 0.014 | 0.258 ± 0.052 | 0.36 ± 0.049 | 0.188 ± 0.003 | 0.22 ± 0.0073 | 0.442 ± 0.032 | 0.413 ± 0.021 | 0.256 ± 0.019
O=C1CN2Cc3c(ccc(Cl)c3Cl)N=C2N1 [Anagrelide] | 0.216 ± 0.0042 | 0.2815 ± 0.0021 | 0.281 ± 0.0097 | 0.191 ± 0.0049 | 0.209 ± 0.011 | 0.142 ± 0.005 | 0.27 ± 0.06 | 0.423 ± 0.043 | 0.198 ± 0.011 | 0.232 ± 0.024 | 0.536 ± 0.019 | 0.413 ± 0.011 | 0.368 ± 0.065
COc1cc([C@@H]2c3cc4c(cc3[C@@H](O[C@@H]3O[C@@H]5CO[C@@H](C)O[C@H]5[C@H](O)[C@H]3O)[C@H]3COC(=O)[C@H]23)OCO4)cc(OC)c1O [Etoposide] | 0.0715 ± 0.0031 | 0.0527 ± 0.0019 | 0.04273 ± 0.00025 | 0.0604 ± 0.0031 | 0.0501 ± 0.00056 | 0.1106 ± 0.0011 | 0.112 ± 0.015 | 0.0831 ± 0.013 | 0.113 ± 0.0098 | 0.0846 ± 0.011 | 0.142 ± 0.0036 | 0.129 ± 0.02 | 0.0985 ± 0.018
CCCC(=O)Nc1ncnc2c1ncn2[C@@H]1O[C@@H]2COP(=O)(O)O[C@H]2[C@H]1OC(=O)CCC [Bucladesine sodium salt] | 0.25 ± 0.0053 | 0.31 ± 0.019 | 0.275 ± 0.0043 | 0.206 ± 0.015 | 0.189 ± 0.0065 | 0.138 ± 0.012 | 0.355 ± 0.06 | 0.47 ± 0.008 | 0.2 ± 0.016 | 0.218 ± 0.014 | 0.565 ± 0.093 | 0.405 ± 0.011 | 0.362 ± 0.013
CN[C@@H]1[C@@H](O[C@H]2O[C@H](CO)[C@@H](N)[C@H](O)[C@H]2O)OC2C[C@@H](N)[C@@H](O[C@H]3[C@H](O)[C@@H](O)[C@H](N)C[C@@H]3N)OC2[C@@H]1O (stereo partly drawn) [Apramycin] | 0.0408 ± 0.00099 | 0.045 ± 0.0037 | 0.03913 ± 0.00032 | 0.0442 ± 0.00091 | 0.0395 ± 0.0018 | 0.05653 ± 0.00029 | 0.0487 ± 0.0014 | 0.0476 ± 0.0012 | 0.0527 ± 0.0023 | 0.048 ± 0.0016 | 0.0798 ± 0.0039 | 0.0841 ± 0.008 | 0.133 ± 0.069
CO[C@@]1(NC(=O)C(C(=O)O)c2ccc(O)cc2)C(=O)N2C(C(=O)O)=C(CSc3nnnn3C)CO[C@@H]21 (stereo partly drawn) [Moxalactam disodium salt] | 0.03947 ± 0.00038 | 0.0445 ± 0.0063 | 0.0401 ± 0.00064 | 0.039 ± 0.0013 | 0.03987 ± 0.00015 | 0.0393 ± 0.00046 | 0.0546 ± 0.0041 | 0.0559 ± 0.007 | 0.0504 ± 0.0038 | 0.0472 ± 0.001 | 0.04587 ± 5.8e-05 | 0.0472 ± 0.00072 | 0.056 ± 0.0067
CN[C@@H]1[C@@H](O)[C@@H](O[C@@H]2[C@@H](O)[C@H](O[C@H]3OC(CN)=CC[C@H]3N)[C@@H](N)C[C@H]2N)OC[C@]1(C)O [Sisomicin sulfate] | 0.0439 ± 0.00085 | 0.04797 ± 0.00015 | 0.0404 ± 0.00055 | 0.0483 ± 0.00072 | 0.0422 ± 0.00046 | 0.0657 ± 0.002 | 0.075 ± 0.0066 | 0.107 ± 0.055 | 0.144 ± 0.032 | 0.0843 ± 0.01 | 0.198 ± 0.21 | 0.231 ± 0.15 | 0.3071 ± 0.0019
NS(=O)(=O)c1cc2c(cc1C(F)(F)F)NC(Cc1ccccc1)NS2(=O)=O (stereo not drawn) [Bendroflumethiazide] | 0.233 ± 0.0098 | 0.301 ± 0.0067 | 0.261 ± 0.0081 | 0.219 ± 0.015 | 0.162 ± 0.005 | 0.154 ± 0.0047 | 0.459 ± 0.046 | 0.451 ± 0.035 | 0.217 ± 0.017 | 0.268 ± 0.0034 | 0.487 ± 0.035 | 0.403 ± 0.012 | 0.298 ± 0.016
N[C@@H](Cc1cc(I)c(Oc2ccc(O)c(I)c2)c(I)c1)C(=O)O [Liothyronine] | 0.18 ± 0.012 | 0.211 ± 0.012 | 0.2 ± 0.0047 | 0.177 ± 0.0039 | 0.134 ± 0.0031 | 0.162 ± 0.003 | 0.32 ± 0.038 | 0.152 ± 0.017 | 0.232 ± 0.0046 | 0.264 ± 0.017 | 0.36 ± 0.023 | 0.373 ± 0.035 | 0.272 ± 0.015
C=C(NC(=O)C(=C)NC(=O)c1csc(C2=N[C@@H]3c4csc(n4)[C@H]4NC(=O)c5csc(n5)[C@H]([C@](C)(O)[C@@H](C)O)NC(=O)[C@H]5CSC(=N5)/C(=C/C)NC(=O)[C@H]([C@@H](C)O)NC(=O)c5csc(n5)[C@]3(CC2)NC(=O)[C@H](C)NC(=O)C(=C)NC(=O)[C@H](C)NC(=O)[C@H]([C@@H](C)CC)N[C@@H]2C=Cc3c([C@H](C)O)cc(nc3[C@H]2O)C(=O)O[C@@H]4C)n1)C(N)=O [Thiostrepton] | 0.297 ± 0.021 | 0.327 ± 0.004 | 0.298 ± 0.013 | 0.397 ± 0.0046 | 0.185 ± 0.0083 | 0.229 ± 0.02 | 0.295 ± 0.053 | 0.299 ± 0.091 | 0.164 ± 0.047 | 0.194 ± 0.058 | 0.603 ± 0.094 | 0.415 ± 0.019 | 0.316 ± 0.032
O=C1[C@H](CC[C@H](O)c2ccc(F)cc2)[C@@H](c2ccc(O)cc2)N1c1ccc(F)cc1 [Ezetimibe] | 0.0438 ± 0.00074 | 0.0482 ± 0.0028 | 0.046 ± 0.00091 | 0.0462 ± 0.0037 | 0.0477 ± 0.004 | 0.0501 ± 0.0032 | 0.101 ± 0.082 | 0.0479 ± 0.0012 | 0.0503 ± 0.003 | 0.04873 ± 0.00038 | 0.0525 ± 0.0014 | 0.0636 ± 0.0051 | 0.061 ± 0.01
